Bioassay records deposited in PubChem BioAssay by several laboratories.
tim10-1 inh – growth inhibitors of tim10-1 mutant yeast. inhibition, % at 20 µM. S. cerevisiae tim10-1 ts strain growth, BacTiter-Glo, 24 h. actives 2.2% (n = 330,000);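 active means inhibition of at least 40%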;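 further: mutant grown at 25 °C; 0% = DMSO wells with yeast and 100% = wells holding no yeast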
V-ATPase pH – regulators of yeast V-ATPase proton transport | S. cerevisiae, pHLuorin cytosolic pH fluorescence | response, % at 10 µM | actives 0.37% (n = 350,000) | AID 504577; in the data active means response mostly above about 7.3%, no sharp cut-off; inactive means mostly below about 5.4%; further: actives read high
TIM10 inh – TIM10 yeast growth inhibition. inhibition, % at 10 µM. S. cerevisiae TIM10 strain growth, BacTiter-Glo luminescence, 24 h. actives 1.4% (n = 330,000);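 active means inhibition of 40% or more at the single tested concentration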;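 further: wild-type TIM10 isogenic control strain grown at permissive 25 °C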
tim23-1 inh – tim23-1 yeast growth inhibition | inhibition, % at 20 µM | actives 1.3% (n = 330,000) | S. cerevisiae tim23-1 growth, BacTiter-Glo luminescence, 24 h | AID 463212;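 active means growth inhibition of the mutant yeast at or above 50%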;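 further: temperature-sensitive mutant grown at 25 °C; plate controls were DMSO-treated mutant yeast for no effect and medium wells lacking yeast for full effect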
NLRP3 yeast inh – NALP3 inhibition in yeast. Yeast reconstituted NLRP3/ASC/caspase-1, beta-gal luminescence, 24 h. inhibition, % at 10 µM. actives 0.39% (n = 330,000). AID 2825;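 active means inhibition of 50% or more; inactive means inhibition below 50%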;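 further: plate controls were induced DMSO wells for no effect and uninduced yeast grown without galactose for full effect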
NALP1 yeast inh – NALP1 inhibition. S. cerevisiae NALP1/ASC/caspase-1 growth, X-gal OD620, 72 h. inhibition, % at 10 µM. actives 0.61% (n = 280,000); in the data active means inhibition mostly above about 24%, no sharp cut-off; inactive means mostly below about 32%
NALP3 confirm – NALP3 inhibition confirmation in yeast; shares compounds with NLRP3 yeast inh; yeast expressing human NALP3, luminescence; inhibition, % at 10 µM; actives 81% (n = 1,300); in the data active means inhibition above about 48%
Casp1-ASC yeast – caspase-1-ASC yeast counter-screen hit. yeast expressing Caspase-1-ASC, luminescence counter screen. actives 66% (n = 1,000). shares compounds with NLRP3 yeast inh. inhibition, % at 10 µM
NALP3 retest – yeast NALP3 inhibition, confirmed on retest. shares compounds with NLRP3 yeast inh. yeast expressing human NALP3, luminescence read-out. inhibition, % at 10 µM. actives 53% (n = 1,000). AID 488794
tim10-1 conf – tim10-1 yeast growth inhibition, confirmed. shares compounds with tim10-1 inh. S. cerevisiae tim10-1 ts strain growth, BacTiter-Glo, 24 h. inhibition, % at 20 µM. actives 56% (n = 7,400);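 active means inhibition of yeast growth at or above a set limit in either of two repeat tests at 20 µM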;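 further: tim10-1 mutant grown at permissive 25 °C to find synthetic lethal compounds; 0% = DMSO yeast wells and 100% = medium wells without yeast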
TIM10 conf – confirmation of TIM10 yeast growth inhibitors; shares compounds with TIM10 inh; S. cerevisiae tim10 strain growth, BacTiter-Glo luminescence, 24 h; inhibition, % at 10 µM; actives 63% (n = 4,600); AID 463215;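 active means inhibition of yeast growth at or above a set limit in either of two replicates at 10 µM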;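 further: this counterscreen used the strain with wild-type TIM10; 0% = yeast with DMSO and 100% = medium wells lacking yeast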
tim23-1 conf – confirmation of tim23-1 mutant yeast growth inhibitors; shares compounds with tim23-1 inh; inhibition, % at 20 µM; actives 83% (n = 4,400); S. cerevisiae tim23-1 growth, BacTiter-Glo luminescence, 24 h;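 active means inhibition above about 39% in either of two replicate wells at 20 µM, limit read from the data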;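 further: temperature-sensitive tim23-1 mutant grown at 25 °C; 0% = DMSO wells with yeast and 100% = medium wells without yeast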
Numbers without * were called inactive; . = no result given. The list is not random: actives were taken first. Their share in the collection is about 4.2%. Unless noted, no stated cut-off is given here; in the data, active means inhibition above about 50%; inactive means the rest.

SMILES	tim10-1 inh	V-ATPase pH	TIM10 inh	tim23-1 inh	NLRP3 yeast inh	NALP1 yeast inh	tim10-1 conf	others
COC(=O)C1C(C(=O)O)C2(Cl)C(Cl)=C(Cl)C1(Cl)C2(Cl)Cl (centres undefined)	.	2	.	.	.	.	.
CCC(C)C12CN3CCN(CC(C)(C3)C1O)C2 (centres undefined)	9	-2	11	-5	6	27	.
O=[N+]([O-])c1ccc(N2CCCCCC2)c2ncccc12	16	-1	-1	10	54*	8	.	NALP3 confirm=56*;Casp1-ASC yeast=53*;NALP3 retest=52*
C[C@H]1C[C@@H](C)C(=O)[C@@H]([C@H](O)CC2CC(=O)NC(=O)C2)C1	58*	-5	72*	77*	98*	100*	23	NALP3 confirm=99*;Casp1-ASC yeast=100*;NALP3 retest=99*;TIM10 conf=63*;tim23-1 conf=-10
COc1ccc(N2C(=O)CC(N3CC=C(c4ccccc4)CC3)C2=O)cc1 (centres undefined)	43*	-4	27	28	11	29	22
COc1ccc(C[C@H]2NC[C@H](O)[C@H]2OC(C)=O)cc1	73*	-2	75*	36	98*	.	69*	NALP3 confirm=99*;TIM10 conf=81*
O=c1c(/C=N/N2CCOCC2)c(O)n(-c2ccccc2)c(=S)n1-c1ccccc1	10	1	17	9	12	6	.
Cc1ccsc1C(=O)C1CCCN(Cc2cnn(C(C)C)c2)C1 (centres undefined)	14	-6	-2	9	19	15	.
C[C@]12C=CC(=O)C=C1C=C[C@@H]1C2CC[C@]2(C)C(=O)CCC12 (some centres undefined)	19	5	10	25	25	-4	.
CCc1c(C)nc(N)nc1N1N=C1SC	12	-2	8	-6	10	12	.
O=C1CN=C(c2ccc(Cl)cc2)c2oc3ccccc3c2N1	4	0	2	-9	17	.	.
CCN(CCNc1ccc([N+](=O)[O-])c2cccnc12)S(=O)(=O)c1ccc(Cl)cc1	12	-1	2	8	50*	-3	.	NALP3 confirm=65*;Casp1-ASC yeast=37;NALP3 retest=34
O=C1NC(=S)NC(=O)C1=Cc1ccc(OCc2ccccc2)cc1	.	-2	.	.	.	.	.
O=c1oc2ccccc2c(O)c1[C@H]1c2ccc(O)cc2Oc2c1c(=O)oc1ccccc21	53*	0	69*	57*	79*	.	58*	NALP3 confirm=85*;Casp1-ASC yeast=87*;NALP3 retest=78*;TIM10 conf=59*;tim23-1 conf=48*
O=[N+]([O-])c1cc(F)c(N2CCCC2)cc1Br	4	-2	3	14	67*	1	.	NALP3 confirm=82*;Casp1-ASC yeast=80*;NALP3 retest=64*
CC(=O)O[C@H]1CC[C@@]2(C)C(=CC[C@@H]3[C@@H]2CC[C@]2(C)C(=O)CC[C@@H]32)C1	-31	1	-125	7	58*	.	.	NALP3 confirm=59*;Casp1-ASC yeast=59*;NALP3 retest=40
COC(=O)C(O)(c1ccc(N(C)C(=O)COc2ccccc2)cc1)C(F)(F)F (centres undefined)	22	-2	-22	6	-4	21	.
CC(=O)C1C2c3ccccc3O[C@@]1(C)N=c1s/c(=C/c3ccoc3)c(=O)n12 (some centres undefined)	-28	2	10	15	9	32	.
COc1ccc(OC)c(N2C(=O)NC(=O)/C(=C\c3ccc([N+](=O)[O-])s3)C2=O)c1	69*	133*	84*	52*	-15	1	73*	TIM10 conf=40*;tim23-1 conf=72*
CC(N)C(=O)OC(C)(C)Cc1ccc(Cl)cc1 (centres undefined)	12	4	14	11	69*	.	.	NALP3 confirm=56*;Casp1-ASC yeast=48;NALP3 retest=56*
